This test is described as follows: HEK293T cell cytotoxicity, dose response, cytotoxicity control for HIV Vif inhibitor project, cherry-picks (AID 652208).

Entries with a potency or affinity are not part of this list. The source made the active and inactive calls.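 Rule for the calls: active = Loss of cell signal with fitted half-effect dose at or below twice the top valid tested dose; inconclusive = Poor fit, or flat fit from -70 to -30 percent; inactive = Half-effect above limit, rising signal, or flat within 30 percent.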

Regarding `CCN(CCCNC(=O)C1CCC(=O)N1Cc1ccc(C)cc1)c1cccc(C)c1` (centres undefined), the molecule was classed as inactive.

Regarding `CN(C)c1ccc(C(O)Cc2nc3ccccc3n2C)cc1` (centres undefined), the molecule was called inactive.

Regarding `CSc1ccc(CN(C)CC(=O)NCCc2ccccc2)cc1`, the molecule was called inactive.

With `CCOc1ccc(C(C)=O)cc1COC(=O)c1cc([N+](=O)[O-])ccc1N1CCOCC1`, the molecule was classed as inactive.

Turning to `CCN(CC)C(=O)c1sc2nc(-c3cccs3)cc(-c3cccs3)c2c1N`, the call was inactive.

Consider `COc1cc(C2C3=C(COC3=O)Oc3cc4c(cc32)OCO4)cc(OC)c1O` (centres undefined), for which the outcome was inactive.

Turning to `O=C(CCCn1c(=S)[nH]c2ccccc2c1=O)N1CCN(c2cccc(Cl)c2)CC1`, the outcome was inactive.

Regarding `COc1cc2[nH]c(=O)n(CCCC(=O)NC3CCCCC3)c(=O)c2cc1OC`, the molecule was classed as inactive.

Regarding `Cc1nc(-c2ccc(O)c(O)c2)cs1`, the call was inactive.

Regarding `CCCCCCOC(=O)C(C#N)c1nc2ccccc2nc1N1CCOCC1` (centres undefined), the molecule was called inactive.

Consider `c1ccc(-c2cn3nc(-c4ccccc4)c(-c4ccccc4)nc3n2)cc1`, for which the result was inactive.

In the case of `CCOC(=O)c1c(C)[nH]c(-c2csc(N)n2)c1C`, the call was inactive.

`COc1ccc(NC(=O)c2ccccc2NC(=O)CSc2ccc(C)cc2)cc1`: the molecule was classed as inactive.

For `COc1cc(CNCc2ccccc2)c(Br)cc1OC1CCCC1`, the molecule was called inactive.

As for `O=C(C1COc2ccccc2O1)N1CCN(Cc2ccc3c(c2)OCO3)CC1` (centres undefined), the result was inactive.

Regarding `NS(=O)(=O)c1ccc(-c2ccc(/C=C3\SC(=O)NC3=O)o2)cc1`, the result was inactive.

With `COc1ccc2nc(N3C(=O)C(O)=C(C(=O)c4ccco4)C3c3ccccc3OC)sc2c1` (centres undefined), the result was inactive.

`CCCCCCn1c(N(CC)CC)nc2c1c(=O)[nH]c(=O)n2C`: the outcome was inactive.

In the case of `CC(C)CN(C(=O)COC(=O)CSc1ccccc1)c1c(N)n(Cc2ccccc2)c(=O)[nH]c1=O`, the molecule was classed as inactive.

As for `OC(CNCc1ccccc1Cl)COc1ccc(F)cc1` (centres undefined), the molecule was called inactive.

Turning to `Cc1ncoc1C(=O)N1CCCC(C(=O)c2ccc(Oc3ccccc3)cc2)C1` (centres undefined), the result was inactive.

For `Cc1cc(NS(=O)(=O)c2ccc(NC(=O)c3ccc(Cl)cc3Cl)cc2)no1`, the molecule was classed as inactive.

As for `COc1ccc(OC)c(NC(=O)c2nc(-c3ccccc3)oc2C)c1`, the call was inactive.

As for `O=C(O)c1ccc(S(=O)(=O)c2ccc3c(c2)C(=O)N(c2ccc(Br)cc2)C3=O)cc1`, the result was inactive.

Regarding `CCn1c(CC(=O)Nc2ccccc2)nnc1SCC(=O)Nc1nnc(C)s1`, the result was inactive.

Regarding `CN(C)c1ccc(/C=C2\SC(=O)N(CCc3nnc(N)s3)C2=O)cc1`, the call was inactive.

As to `COc1cc(Nc2nc3ccccc3n3nnnc23)cc(OC)c1OC`, the molecule was classed as inactive.

For `COc1cc(C(C)=O)ccc1OCC(=O)NCC1(N2CCCCC2)CCCCC1`, the call was inactive.

`O=C(CCCSc1nc2ccccc2c(=O)[nH]1)c1ccccc1`: the call was inactive.

For `CCN1C(=O)c2cccc3c(S(=O)(=O)Nc4ccccc4O)ccc1c23`, the molecule was classed as inactive.

With `COc1ccc2cc(CCNS(=O)(=O)c3ccc(NC(C)=O)cc3)c(=O)[nH]c2c1`, the molecule was called inactive.

In the case of `COc1ccc(-c2nnc(SCC(=O)N3CCCc4ccccc43)o2)cc1OC`, the molecule was classed as inactive.

On to `O=C(Nc1ccnc(-c2cccnc2)n1)c1cccs1`, for which the result was inactive.

For the molecule `FC(F)(F)c1nnc2c3ccccc3c(Cl)nn12`, the outcome was inactive.

As for `COCCNC(=O)c1nn2c(C(F)(F)F)cc(-c3ccccc3)nc2c1Cl`, the molecule was classed as inactive.

For `COc1ccc(C(=O)NC2CC3CCCC(C2)N3Cc2ccccc2)cc1OC` (centres undefined), the molecule was called inactive.

On to `Cc1nnc(NC(=O)Cn2nc(C)c3ccccc3c2=O)s1`, for which the molecule was classed as inactive.

As for `Cc1ccc2c(c1)C1CN(C)CCC1N2S(=O)(=O)c1cccc(C(F)(F)F)c1` (centres undefined), the molecule was classed as inactive.

Consider `Cc1cc(/C=C2\NC(=S)N(C)C2=O)ccc1N1CCCC1`, for which the call was inactive.

Take `COc1cc(-c2cc(=O)c3c(O)c(OC)c(OC)c(O)c3o2)ccc1O`: the outcome was inactive.

As to `C=CCn1c(O)c(C2=c3ccccc3=NC2=O)s/c1=N/c1nccs1`, the molecule was classed as inactive.

With `Cc1nn(C)cc1CN(C)Cc1ccc(OCC(O)CN2CCCCC2)cc1` (centres undefined), the outcome was inactive.

Turning to `Cc1cc(C)c(S(=O)(=O)N2CCN(S(=O)(=O)N3CCOCC3)CC2)c(C)c1`, the molecule was called inactive.

`Cc1cc(C)c2nc3sc(C(=O)N4CCOCC4)c(N)c3cc2c1`: the outcome was inactive.

With `O=C(NCc1ccccn1)c1ccc(Cn2c(=S)[nH]c3ccc(Br)cc3c2=O)cc1`, the outcome was inactive.

Regarding `CN(C)c1ccc(/C=C2\SC(N3CCCCC3)=NC2=O)cc1`, the outcome was inactive.

As to `O=C(Nc1cnccn1)Nc1ccccc1Cl`, the molecule was called inactive.

Regarding `Cc1ccc(-n2nnc3c(=O)n(CC(=O)OCc4ccccc4)cnc32)cc1`, the call was inactive.

Take `Cc1nc(-c2ccccc2OC(F)(F)F)[nH]c(=O)c1Cl`: the call was inactive.

(Values after PubChem BioAssay AID652208 (Broad Institute, 2013).)
